# The entries come from a sample that favours the strongest signals as a whole.
# B1: SSR1 (Sclerotium rolfsii), A0A0M3KL30 (protein)
# chain: TYKITVRVYQTNPDAFFHPVEKTVWKYANGGTWTITDDQHVLTMGGSGTSGTLRFHADNGESFTATFGVHNYKRWCDIVTNLAADETGMVINQQYYSQKNREEARERQLSNYQVKNAKGRNFQIVYTEAEGNDLHANLIIG
# What was measured:
# Assay in all cases: glycan array binding signal (z-score within array); higher = stronger binding
# Conditions in all cases: glycan notation: IUPAC condensed, linker removed
# [1] = biological target: Fuc(a1-2)Gal(b1-3)GalNAc(b1-4)[Neu5Ac(a2-3)]Gal(b1-4)Glc
# How it was run: (§1)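 Glycan array binding is given as a within-array Z-score, which can be read as non-binding when negative. The arrays, 3228 of them, came from the Consortium for Functional Glycomics database and were retained only where the protein sequence was available. Z-scores were averaged across arrays of the same protein sequence at different concentrations or buffers and across linkers.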
# [2] = biological target: Fuc(a1-2)Gal(b1-3)GlcNAc(b1-3)[Gal(b1-4)GlcNAc(b1-6)]Gal(b1-4)Glc
# How it was run: as §1
# [3] = biological target: Fuc(a1-2)Gal(b1-4)GlcNAc(b1-3)Gal(b1-4)GlcNAc
# How it was run: as §1
# [4] = biological target: Fuc(a1-2)Gal(b1-4)GlcNAc(b1-3)[Fuc(a1-3)[Gal(b1-4)]GlcNAc(b1-6)]Gal(b1-4)Glc
# How it was run: as §1
# [5] = biological target: Fuc(a1-2)Gal(b1-4)[Fuc(a1-3)]GlcNAc(b1-3)Gal(b1-4)[Fuc(a1-3)]GlcNAc
# How it was run: as §1
# [6] = biological target: Fuc(a1-2)[Gal(a1-3)]Gal(b1-4)GlcNAc(b1-3)[Fuc(a1-2)[Gal(a1-3)]Gal(b1-4)GlcNAc(b1-6)]GalNAc
# How it was run: as §1
# [7] = biological target: Fuc(a1-2)[Gal(a1-3)]Gal(b1-4)GlcNAc(b1-6)GalNAc
# How it was run: as §1
# [8] = biological target: Fuc(a1-2)[GalNAc(a1-3)]Gal(b1-3)GlcNAc(b1-2)Man(a1-3)[Fuc(a1-2)[GalNAc(a1-3)]Gal(b1-3)GlcNAc(b1-2)Man(a1-6)]Man(b1-4)GlcNAc(b1-4)GlcNAc
# How it was run: as §1
# [9] = biological target: Fuc(a1-2)[GalNAc(a1-3)]Gal(b1-4)GlcNAc(b1-3)Gal(b1-4)GlcNAc
# How it was run: as §1
# [10] = biological target: Fuc(a1-3)[Gal(b1-4)]GlcNAc(b1-2)Man(a1-3)[Fuc(a1-3)[Gal(b1-4)]GlcNAc(b1-2)Man(a1-6)]Man(b1-4)GlcNAc(b1-4)[Fuc(a1-6)]GlcNAc
# How it was run: as §1
# [11] = biological target: Fuc(a1-3)[Gal(b1-4)]GlcNAc(b1-6)GalNAc
# How it was run: as §1
# [12] = biological target: Gal(a1-3)Gal(b1-4)GlcNAc(b1-2)Man(a1-3)[Gal(a1-3)Gal(b1-4)GlcNAc(b1-2)Man(a1-6)]Man(b1-4)GlcNAc(b1-4)GlcNAc
# How it was run: as §1
# [13] = biological target: Gal(b1-3)[Fuc(a1-4)]GlcNAc
# How it was run: as §1
# [14] = biological target: Gal(b1-3)[Neu5Ac(a2-6)]GalNAc
# How it was run: as §1
# [15] = biological target: Gal(b1-4)GlcNAc(b1-2)Man(a1-3)[Gal(b1-4)GlcNAc(b1-2)Man(a1-6)]Man(b1-4)GlcNAc(b1-4)GlcNAc
# How it was run: as §1
# [16] = biological target: Gal(b1-4)GlcNAc(b1-2)Man(a1-3)[Gal(b1-4)GlcNAc(b1-2)Man(a1-6)][GlcNAc(b1-4)]Man(b1-4)GlcNAc(b1-4)[Fuc(a1-6)]GlcNAc
# How it was run: as §1
# [17] = biological target: Gal(b1-4)GlcNAc(b1-2)Man(a1-3)[GlcNAc(b1-4)][Gal(b1-4)GlcNAc(b1-2)Man(a1-6)]Man(b1-4)GlcNAc(b1-4)GlcNAc
# How it was run: as §1
# [18] = biological target: Gal(b1-4)GlcNAc(b1-2)Man(a1-6)Man(b1-4)GlcNAc(b1-4)GlcNAc
# How it was run: as §1
# [19] = biological target: Gal(b1-4)GlcNAc(b1-2)Man(a1-6)[GlcNAc(b1-2)Man(a1-3)]Man(b1-4)GlcNAc(b1-4)GlcNAc
# How it was run: as §1
# [20] = biological target: Gal(b1-4)GlcNAc(b1-3)Gal(b1-3)GalNAc
# How it was run: as §1
# [21] = biological target: Gal(b1-4)GlcNAc(b1-3)Gal(b1-4)GlcNAc(b1-3)Gal(b1-4)GlcNAc(b1-2)[Gal(b1-4)GlcNAc(b1-3)Gal(b1-4)GlcNAc(b1-3)Gal(b1-4)GlcNAc(b1-6)]Man(a1-6)[Gal(b1-4)GlcNAc(b1-3)Gal(b1-4)GlcNAc(b1-3)Gal(b1-4)GlcNAc(b1-2)Man(a1-3)]Man(b1-4)GlcNAc(b1-4)[Fuc(a1-6)]GlcNAc
# How it was run: as §1
# [22] = biological target: Gal(b1-4)GlcNAc(b1-3)Gal(b1-4)GlcNAc(b1-3)GalNAc
# How it was run: as §1
# Gal6S(b1-4)Glc = biological target: Gal6S(b1-4)Glc
# How it was run: as §1
# Gal6S(b1-4)GlcNAc = biological target: Gal6S(b1-4)GlcNAc
# How it was run: as §1
# [23] = biological target: GlcNAc(a1-3)Gal(b1-4)GlcNAc
# How it was run: as §1
# [24] = biological target: GlcNAc(a1-4)Gal(b1-4)GlcNAc
# How it was run: as §1
# [25] = biological target: GlcNAc(a1-4)Gal(b1-4)GlcNAc(b1-3)Gal(b1-4)Glc
# How it was run: as §1
# [26] = biological target: GlcNAc(a1-4)Gal(b1-4)GlcNAc(b1-3)Gal(b1-4)GlcNAc
# How it was run: as §1
binder,measurement,setting,value
B1,glycan array binding signal (z-score),[1],-0.338
same,glycan array binding signal (z-score),[2],-0.321
same,glycan array binding signal (z-score),[3],-0.335
same,glycan array binding signal (z-score),[4],-0.328
same,glycan array binding signal (z-score),[5],-0.306
same,glycan array binding signal (z-score),[6],-0.325
same,glycan array binding signal (z-score),[7],-0.34
same,glycan array binding signal (z-score),[8],0.338
same,glycan array binding signal (z-score),[9],0.292
same,glycan array binding signal (z-score),[10],-0.33
same,glycan array binding signal (z-score),[11],-0.33
same,glycan array binding signal (z-score),[12],-0.321
same,glycan array binding signal (z-score),[13],-0.333
same,glycan array binding signal (z-score),[14],0.823
same,glycan array binding signal (z-score),[15],-0.338
same,glycan array binding signal (z-score),[16],-0.334
same,glycan array binding signal (z-score),[17],-0.342
same,glycan array binding signal (z-score),[18],-0.337
same,glycan array binding signal (z-score),[19],3.01
same,glycan array binding signal (z-score),[20],1.12
same,glycan array binding signal (z-score),[21],-0.33
same,glycan array binding signal (z-score),[22],0.602
same,glycan array binding signal (z-score),Gal6S(b1-4)Glc,-0.323
same,glycan array binding signal (z-score),Gal6S(b1-4)GlcNAc,-0.336
same,glycan array binding signal (z-score),[23],3.12
same,glycan array binding signal (z-score),[24],3.11
same,glycan array binding signal (z-score),[25],3.37
same,glycan array binding signal (z-score),[26],4.43

# From the supplement of paper PMC8728848
